These results are taken from publication PMC4336329 (PLoS ONE, 2015).

The whole screen tested about 310,000 compounds, of which about 2,200 (0.71%) showed an effect of 50% or more. The effect is printed as a negative number. The entries come from a sample that favours strong results as a whole.

In this test the target is human ether-à-go-go-related gene (hERG) potassium channel (human, UniProt Q12809). In words: primary screen, population patch clamp on CHO cells stably expressing hERG; higher = less effect of the substance.
Sequence of human ether-à-go-go-related gene (hERG) potassium channel (Q12809 whole entry, looked up): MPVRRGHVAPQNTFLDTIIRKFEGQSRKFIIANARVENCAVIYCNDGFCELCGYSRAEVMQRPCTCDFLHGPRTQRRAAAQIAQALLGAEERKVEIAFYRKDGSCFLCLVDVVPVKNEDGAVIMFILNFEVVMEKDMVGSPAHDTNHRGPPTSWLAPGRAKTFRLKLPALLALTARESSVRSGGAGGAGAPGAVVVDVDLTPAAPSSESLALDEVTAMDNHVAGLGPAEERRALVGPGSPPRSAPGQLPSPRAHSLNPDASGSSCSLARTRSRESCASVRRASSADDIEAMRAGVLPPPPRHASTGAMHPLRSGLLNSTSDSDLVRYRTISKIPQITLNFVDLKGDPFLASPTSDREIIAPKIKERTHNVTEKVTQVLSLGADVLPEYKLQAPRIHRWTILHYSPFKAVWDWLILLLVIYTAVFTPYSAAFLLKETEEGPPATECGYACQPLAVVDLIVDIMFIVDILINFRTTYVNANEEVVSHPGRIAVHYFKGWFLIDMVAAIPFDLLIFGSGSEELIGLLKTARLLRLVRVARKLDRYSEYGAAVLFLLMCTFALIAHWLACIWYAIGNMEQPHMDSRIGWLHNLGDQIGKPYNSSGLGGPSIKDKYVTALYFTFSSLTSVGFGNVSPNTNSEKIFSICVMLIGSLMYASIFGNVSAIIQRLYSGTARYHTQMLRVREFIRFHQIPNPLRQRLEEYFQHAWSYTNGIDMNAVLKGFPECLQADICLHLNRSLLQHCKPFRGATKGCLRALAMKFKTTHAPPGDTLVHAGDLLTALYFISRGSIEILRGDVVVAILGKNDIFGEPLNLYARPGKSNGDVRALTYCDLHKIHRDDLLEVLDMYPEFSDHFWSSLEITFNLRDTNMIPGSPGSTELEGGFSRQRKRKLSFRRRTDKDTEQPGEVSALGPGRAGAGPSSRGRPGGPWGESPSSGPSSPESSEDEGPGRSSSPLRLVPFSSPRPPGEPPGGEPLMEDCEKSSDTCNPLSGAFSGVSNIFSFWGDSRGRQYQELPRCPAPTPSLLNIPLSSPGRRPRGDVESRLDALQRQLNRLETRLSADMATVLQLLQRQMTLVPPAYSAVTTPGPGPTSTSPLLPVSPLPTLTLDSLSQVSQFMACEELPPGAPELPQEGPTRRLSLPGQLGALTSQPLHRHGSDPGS
`Cc1ccc(OC(F)F)c(NC(=O)Nc2ccc3c(c2)OCO3)c1`: the “hERG current change (%, negative = inhibition) at 1uM” value stood at 19.9%. Regarding `C=CCn1c(SCC(=O)N(CC)C2CCS(=O)(=O)C2)nc2ccccc2c1=O` (stereo not drawn), the “hERG current change (%, negative = inhibition) at 1uM” value was -81.6%. The value for `COc1cccc(CCN2CCC(CNS(=O)(=O)c3cc(-c4cc(C)no4)ccc3OC)CC2)c1` was -66.3%. As for `Cc1c(CCC(=O)NC2CC2)c(=O)oc2c(C)c(O)ccc12`, the “hERG current change (%, negative = inhibition) at 1uM” value came to 22.9%. The value for `O=C(Nc1ccc(N2CCN(C(=O)c3cccs3)CC2)cc1)c1ccco1` was 17.4%; that for `COc1ccccc1/C=C/C(=O)Nc1cccc(S(=O)(=O)NC2=NCCCCC2)c1` was 13.1%; that for `O=C(NCCCO)/C(=C/c1ccc(-c2cccc([N+](=O)[O-])c2)o1)NC(=O)c1ccccc1` was -4.53%. The value for `O=C(CN1C(=O)C2CC=CCC2C1=O)N1CCN(c2ccc([N+](=O)[O-])cc2)CC1` (stereo not drawn) was -64.2%; that for `Cc1ccc(-n2cc(CN3CCC(CO)(Cc4cccc(C(F)(F)F)c4)CC3)cn2)cc1` was -64.3%; that for `Cc1cc(-c2ccccc2)nc2cc(C(=O)N(Cc3ccccc3)Cc3ccccc3)nn12` was -3.92%. Consider `Cc1ccc2c(c1)CCCN2C(=O)c1ccncc1`, for which the “hERG current change (%, negative = inhibition) at 1uM” value is reported as 8.11%. For `CCOC(=O)C1=C(C)NC(C)=C(C(=O)OCC)C1c1ccc(Br)o1`, the “hERG current change (%, negative = inhibition) at 1uM” value is reported as 9.3%. Under `COc1ccc(CN2CCSc3sccc3C2=O)cc1` stands 3.85%; under `COc1cccc(Cn2c(NCC(C)C)nc3c2c(=O)n(C)c(=O)n3C)c1`, -7.04%.

As to `CCCCCCC(O)(CCN1CCCCC1)c1ccccc1.Cl` (stereo not drawn), the “hERG current change (%, negative = inhibition) at 1uM” value is on record as -17.1%. Consider `CCOC(=O)c1cc2[nH]c3ccccc3c2[n+](-c2ccc([N+](=O)[O-])cc2)c1N.O=C([O-])C(F)(F)F`, for which the “hERG current change (%, negative = inhibition) at 1uM” value was -13.8%. Consider `COc1cc(O)c(C(CCN2CCCCC2)c2ccc3c(c2)OCO3)c(OC)c1` (stereo not drawn), for which the “hERG current change (%, negative = inhibition) at 1uM” value was -72.1%. The value for `CCN(CC1CCCN(CCc2cccc(OC)c2)C1)C(=O)c1ccc(COC)o1` (stereo not drawn) was -51.1%; that for `COc1cc(NC(=S)N2CCN(C)CC2)cc(OC)c1` was 14.3%; that for `O=C(N/C(=C/c1cccc([N+](=O)[O-])c1)C(=O)N1CCCC1)c1ccccc1` was -0.775%. `O=C(c1ccc(-c2ccc([N+](=O)[O-])cc2)o1)N1CCCCC1`: the “hERG current change (%, negative = inhibition) at 1uM” value amounted to -10.5%. As to `N#CCCN(CCN1CCCC1)S(=O)(=O)c1ccc(-c2ccc([N+](=O)[O-])cc2)cc1`, the “hERG current change (%, negative = inhibition) at 1uM” value is recorded as -76.5%. The value for `CC(Nc1ccc(F)cc1)=[N+](C)CCNS(=O)(=O)c1ccc(Cl)cc1.[I-]` was -45.1%; that for `CCOc1ccccc1N1CCN(CC(=O)Nc2ccccc2C(=O)NC2CC2)CC1` was -23.5%. As for `Cl.c1ccc2c(Nc3ccc4c(c3)OCCO4)c3c(nc2c1)CCC3`, the “hERG current change (%, negative = inhibition) at 1uM” value came out at -13.9%. For `CC(=O)Nc1cc(C(C)(C)C)c(O)c(C(C)(C)C)c1`, the “hERG current change (%, negative = inhibition) at 1uM” value was found to be 13.4%. `CC(=O)c1c(C)nn(CCC(=O)O)c1C`: the “hERG current change (%, negative = inhibition) at 1uM” value turned out to be 12.2%. Under `CC1CCCN(C(=O)CN2CCC(c3nc4ccc(Cl)cc4[nH]3)CC2)C1` (stereo not drawn) stands -35.9%; under `N#Cc1c(NC(=O)CSc2nc3ccccc3s2)sc2c1CCCC2`, 9.38%; under `Cc1ccc(C(=O)N/C(=C\c2ccc(-c3ccccc3[N+](=O)[O-])o2)C(=O)NCCCN(C)C)cc1`, -14.9%.

With `O=C(Nc1ccnn1C1CCN(Cc2ccccc2OC(F)F)CC1)c1cccnc1`, the “hERG current change (%, negative = inhibition) at 1uM” value was determined as 2.05%. Turning to `CCCCn1c(N)c(N(CCOC)C(=O)c2ccc(OCc3c(C)noc3C)cc2)c(=O)[nH]c1=O`, the “hERG current change (%, negative = inhibition) at 1uM” value is on record as 19%. The value for `N=c1c(S(=O)(=O)c2ccccc2)cc2c(=O)n3ccccc3nc2n1CC1CCCO1` (stereo not drawn) was -17%. Turning to `CC[n+]1c(/C=C/c2ccc(N(C)C)cc2)ccc2ccccc21.[I-]`, the “hERG current change (%, negative = inhibition) at 1uM” value is -27%.

As for `O=C(C1CCCN(S(=O)(=O)c2ccccc2)C1)N1CCN(c2ccc(F)cc2)CC1` (stereo not drawn), the “hERG current change (%, negative = inhibition) at 1uM” value is listed as -62.4%. Under `O=C(O)C(Oc1ccc2c(-c3ccccc3)cc(=O)oc2c1)c1ccccc1` (stereo not drawn) stands 9.07%; under `COCCCN1C(=O)C(=O)/C(=C(/O)c2ccc(S(=O)(=O)N3CCCCC3)cc2)C1c1cccc(OC)c1` (stereo not drawn), 2.22%.

For `OCCC1CN(Cc2cc3c(cc2Cl)OCO3)CCN1Cc1ccccc1` (stereo not drawn), the “hERG current change (%, negative = inhibition) at 1uM” value came out at -1.48%. Under `Cc1ccc(NC(=O)CCc2ccc(C)o2)cc1` stands 7.21%; under `O=C(NCC(=O)N1CCN(c2ccccc2)CC1)c1ccc(Br)o1`, -7.83%.

As for `Cc1cccc(OCC(O)CN2CCc3ccccc3C2)c1.Cl` (stereo not drawn), the “hERG current change (%, negative = inhibition) at 1uM” value was -0.945%. The value for `CC(=O)c1ccc(S(=O)(=O)N2CCN(c3ccccc3F)CC2)cc1` was 8.26%. Under `Cl.O=S(=O)(NC1CCN(Cc2ccccc2)CC1)c1ccc2ccccc2c1` stands 4.69%. On to `COCC(C)n1c(C)cc(C(=O)CN2c3cccc4cccc(c34)S2(=O)=O)c1C` (stereo not drawn), for which the “hERG current change (%, negative = inhibition) at 1uM” value was 7.82%.

In the case of `Cc1[nH]c(C)c(S(=O)(=O)NCCc2ccc(S(N)(=O)=O)cc2)c1C(=O)N1CCCC1`, the “hERG current change (%, negative = inhibition) at 1uM” value was 12.3%. Under `COc1ccc(C[C@H]2CN3C(=NC[C@@H]3Cc3ccccc3)N2CCNC(=O)CCC2CCCCC2)cc1` stands -60.4%; under `CC1CC(C)CN(C(=O)c2cc3cc(Br)cc(Br)c3o2)C1` (stereo not drawn), 11.6%; under `COc1ccccc1NC(=O)CN1CCN(CC(=O)Nc2ccc(C)c(F)c2)CC1`, -49.1%.

For `COc1ccc2[nH]cc(C(=O)CN(C)C)c2c1`, the “hERG current change (%, negative = inhibition) at 1uM” value stood at 11.4%.

As to `O=C(c1ccncc1)N1CCCC(N2CCN(c3ccc(F)cc3)CC2)C1` (stereo not drawn), the “hERG current change (%, negative = inhibition) at 1uM” value amounted to -19.9%.

Consider `CCOc1ccc(CNCCc2ccc3c(c2)OCO3)cc1`, for which the “hERG current change (%, negative = inhibition) at 1uM” value is listed as -52.6%.

`COc1ccc(OCC(=O)Nc2c(C(=O)N(CCN(C)C)Cc3ccco3)oc3ccccc23)cc1`: the “hERG current change (%, negative = inhibition) at 1uM” value is on record as -82.2%.

On to `CN(C)c1ccc(NC(=O)CN2CCN(CC(=O)Nc3ccc(F)cc3)CC2)cc1`, for which the “hERG current change (%, negative = inhibition) at 1uM” value is on record as -61.1%. Take `COc1ccccc1NC(CC(=O)c1ccccc1)C(=O)OCC(=O)c1ccc(F)cc1` (stereo not drawn): the “hERG current change (%, negative = inhibition) at 1uM” value is listed as -11.1%. Under `CCn1nc(C)c(/C=N/NC(=O)CSc2ccccn2)c1C` stands 10.3%; under `Cc1cc(C)c(C)c(C(=O)c2ccccc2C(=O)O)c1C`, 6.64%. The value for `Nc1nc(NCc2ccco2)nc(Nc2cccc(F)c2)c1[N+](=O)[O-]` was 18.1%; that for `CC(C)CCN1C(Nc2ccccc2)=NC[C@@H]1Cc1ccccc1` was -15%; that for `COc1ccc(/C=C/C(=O)NC2CCN(Cc3ccccc3)CC2)cc1OC` was 12%. As for `COc1ccc(/C=N/NC(=O)c2ccoc2C)cc1CN1CCN(c2ccc(F)cc2)CC1`, the “hERG current change (%, negative = inhibition) at 1uM” value is listed as -19.3%.
